Screens as filed in PubChem.
Shown is part of a subset that was picked to be rich in hits.
mHTT-CaM PPI inh: disrupts binding of mutant huntingtin to calmodulin; 190,000 compounds, 3.6% hits; AlphaScreen His-mHTT/GST-CaM binding, luminescence; P42858; inhibition, % at 15 µM; AID 1671202;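 further: 0% = both proteins with DMSO and 100% = one protein alone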
Pf apPOL inh: Pf-apPOL DNA polymerase inhibition. Recombinant Pf-apPOL, molecular beacon fluorescence, 1.5 h. inhibition, % at 10 µM. 210,000 compounds, 0.25% hits. AID 1794808
Starred values were filed as active, the others as inactive; / = no result given. No stated cut-off is given here; in the data, active means inhibition above about 50%; inactive means the rest.

SMILES | mHTT-CaM PPI inh | Pf apPOL inh
O=C1/C(=C/c2cccnc2)CS/C1=C\c1cccnc1 | 20.0 | 3.1
Cc1ccccc1-n1nc2c(c1NC(=O)CSCc1ccccc1)CSC2 | 80.9* | 0.8
O=C1N=c2ccccc2=CC1=Cc1c(O)n(-c2ccccc2)[nH]c1=O | 19.0 | 5.7
COc1cc(C2CC(=O)Nc3n[nH]c(-c4ccc(Cl)cc4)c32)ccc1O (stereo not given) | 100.0* | 2.5
Cn1cc(-c2nc(C(=O)NCc3ccccc3)cs2)c2cccnc21 | 45.9 | -1.4
NC(=S)NN=C1c2ccccc2-c2ccccc21 | 55.0* | /
CN1OCC(S(=O)(=O)NC2CCCCC2)C1c1ccc(Cl)cc1 (stereo not given) | 3.7 | -3.1
CC1CCCN(C(=O)c2ccc(Cl)cc2[N+](=O)[O-])C1 (stereo not given) | 2.7 | 80.4*
Cc1ccc(C(=O)N2N=C(c3ccc(Br)cc3)CC2c2ccco2)cc1 (stereo not given) | 78.0* | -3.4
Cc1ccc2c(c1)N(C(=O)Nc1ccc(F)cc1)CCO2 | -0.9 | -3.2
COc1ccc(C=Nc2nc(C34CC5CC(CC(C5)C3)C4)cs2)cc1 | 3.0 | -6.3
O=C(CN1CC(c2nc(Cc3ccccc3)no2)C1)c1ccc(Cl)cc1 | 56.9* | 20.3
O=C(NCCN1CCCC1)C1CCN(c2ncnc3c2nc2n3CCCCC2)CC1 | 1.1 | 0.4
COc1ccc(/C=C(\C#N)c2nc3ccc(C)cc3[nH]2)cc1 | 3.5 | -13.6
O=C(Cc1csc(NC(=O)c2ccc(=O)[nH]c2)n1)NCCc1c[nH]c2ccccc12 | 9.8 | -13.8
COc1ccc(C(CCN2CCCCC2)c2c(O)cc(OC)cc2OC)cc1 (stereo not given) | -1.0 | -8.4
O=C(NCc1cccc(F)c1)c1ccc(-c2cccnc2)nc1 | -0.1 | -1.8
CCN1c2cc(Cl)ccc2C(=O)NC12CCN(C(=O)Nc1ccc(OC)cc1)CC2 | 23.1 | -7.9
CCOCCCNC(=O)C1(C)CCC(=O)N1c1ccc(OC)c(Cl)c1 (stereo not given) | 0.8 | -4.9
Cc1ccc(N2NC(=O)/C(=C\c3cccs3)C2=O)cc1Cl | 2.0 | 0.5
COc1ccc(-c2nc3ccccn3c2NC(=O)c2ccc(Cl)c([N+](=O)[O-])c2)cc1 | 49.0 | 3.2
COc1cc(C2CC(=O)Oc3cc(O)ccc32)cc(OC)c1OC (stereo not given) | 3.0 | -5.2
CC(NC(=O)C1CCN(c2nnc(-c3ccccc3)o2)CC1)c1ccccc1 (stereo not given) | 21.9 | -2.7
O=C(Nc1ccccc1F)N1CCC2(CC1)Nc1cc(F)ccc1-n1cccc12 | 32.9 | 5.4
Cc1nnsc1C(=O)NCc1cc(-c2ccc(F)cc2F)on1 | -16.4 | -5.8
SMILES | mHTT-CaM PPI inh | Pf apPOL inh
O=[N+]([O-])c1cc2c(cc1C=Nc1ccc(O)cc1)OCO2 | 21.7 | /
COc1ccc(C2C=C(c3cccc(Br)c3)Nc3ncnn32)c(OC)c1 (stereo not given) | 45.0 | -8.5
O=C(CN1C(=O)/C(=C/c2ccc(Cl)cc2)Sc2ccccc21)NCc1ccccn1 | 54.0* | -2.1
Cc1nc(C)n(CC(O)COc2ccc(-c3ccccc3)cc2)n1 (stereo not given) | -8.2 | -10.3
CCC(=O)N(C)CC(=O)N1N=C(c2cccs2)CC1c1ccc(C)cc1 (stereo not given) | 14.2 | -2.0
Oc1c(C(Nc2ccccn2)c2ccccc2Br)ccc2cccnc12 (stereo not given) | 99.0* | -0.8
COc1cccc(-n2c(SCC(=O)N3CCCC3)nc3n[nH]c(C)c3c2=N)c1 | 20.0 | -2.2
CCOCC(=O)N1CCCC(c2ccnc(Nc3ccccc3C)n2)C1 (stereo not given) | 5.3 | -3.1
Cc1ccc(-n2nc3c(c2NC(=O)c2ccc([N+](=O)[O-])cc2)CSC3)cc1 | 35.0 | 0.1
O=S(=O)(c1ccc(-c2csc(=Nc3cccc(Cl)c3)n2CCO)cc1)N1CCCCC1 | 51.0* | -6.8
Cc1c(C(=O)NCc2cccnc2)cccc1[N+](=O)[O-] | 2.0 | -6.1
Cc1cccc(OCC(=O)Nc2cccnc2)c1 | -4.4 | -4.6
COCCNC(=O)c1c(NC(=O)COc2ccccc2F)sc2c1CCCC2 | -2.9 | -4.5
Cc1ccc([N+](=O)[O-])cc1NC(=O)COc1ccc(Cl)cc1Cl | -5.1 | 2.7
CSc1ccccc1NC(=O)C(c1ccccc1)n1cccc1 (stereo not given) | 60.1* | 15.3
Cc1nn(C2CCS(=O)(=O)C2)c(C)c1CC(=O)Nc1ccc(-n2cnnn2)cc1 (stereo not given) | -14.3 | -3.7
CCCN1c2ccccc2-c2c(ssc2=S)C1(C)C | 47.9 | /
Cc1ccc(-c2nc(-c3cccc(-c4ccn[nH]4)c3)no2)c(C)c1 | 9.9 | 2.1
CC1CCCC(Nc2ccc(N3C(=O)C4C5C=CC(C5)C4C3=O)cc2[N+](=O)[O-])C1C (stereo not given) | 55.0* | -19.1
CCCCC[C@@H](C)N1C[C@H](COCc2ccccc2)Oc2cc(N3CC[C@H](O)C3)ccc2S1(=O)=O | 77.7* | -9.6
O=S(=O)(O)c1cccc2cccnc12 | -0.1 | -1.0
Cc1ccccc1N=Cc1c(Nc2ccccc2C)nc2c(C)cccn2c1=O | 2.0 | -5.0
COc1ccc(-c2cc(C(=O)Nc3cc(C)on3)c3ccccc3n2)cc1 | 7.0 | -6.2
O=C1Nc2ccccc2OC1C(=O)N1CCN(c2cccc(Cl)c2)CC1 (stereo not given) | 1.6 | -2.3
Cc1ccc(C(=O)N2CCN(S(=O)(=O)c3ccccc3)C2c2ccc(N(C)C)cc2)cc1 (stereo not given) | 53.0* | 1.7
SMILES | mHTT-CaM PPI inh | Pf apPOL inh
CCOc1ccccc1NC(=O)c1c(NCc2ccncc2)sc2c1CCC2 | 29.0 | -21.1
CCOCC(=O)N1CCC(c2cc(N)on2)CC1 | -12.0 | 0.0
O=C(Cn1cc2c(n1)CCCCC2)Nc1c(F)c(F)c(F)c(F)c1F | 3.5 | -6.7
CCOc1ccccc1C(=O)Nc1ccc(F)cc1F | -17.3 | -2.4
CCOc1ccc(C=Nc2cc(Cl)ccc2O)c(O)c1 | 10.0 | 3.3
C=CCSc1nnc2c(n1)OC(c1cc3c(cc1[N+](=O)[O-])OCO3)Nc1ccccc1-2 (stereo not given) | 93.1* | 0.3
Cc1ccc(NC(=O)C23CCC(C)(C(=O)C2)C3(C)C)c(C)c1 (stereo not given) | -1.9 | -2.1
COCCN1C(=O)Cc2ccccc2C1C(=O)N1CCCC1 (stereo not given) | -8.7 | -0.1
O=C1CC(c2ccccc2)CC2=C1C(c1ccc(F)c(Br)c1)Nc1ccccc1N2 (stereo not given) | 59.0* | -4.6
O=C(Cc1ccc(F)cc1)N1CCCC(c2ccnc(Nc3ccccc3)n2)C1 (stereo not given) | 96.2* | -5.2
Cn1nc(C(=O)NCc2ccccc2)c2c1CCN(C(=O)Cc1ccccc1)C2 | 43.3 | -5.6
O=c1cc(-c2ccc([N+](=O)[O-])cc2)nc2c(-c3ccc(Cl)cc3)c[nH]n12 | 54.5* | 4.5
O=C1N(Cc2cc(=O)n3ccccc3n2)c2ccccc2C12OCCCO2 | 52.0* | -7.9
O=C(Nc1cc(-c2cccs2)nn1CCO)C1c2ccccc2Oc2ccccc21 | 57.8* | -4.1
Cn1nc(-c2nc(-c3ccccc3)no2)c2c1CCN(C(=O)Cc1ccsc1)C2 | 25.2 | 0.2
CN(C)Cc1cc(CN(C)C)c(O)c(C(C)(C)C)n1 | -4.4 | 4.3
COC(=O)c1ccc2occ(-c3oc4ccc(C(=O)OC)cc4c3O)c2c1 | 100.3* | -7.4
CC1CCCCN1S(=O)(=O)c1ccc(C(=O)Nc2nc(-c3ccccn3)cs2)cc1 (stereo not given) | 100.0* | -9.1
Nc1ccc(Oc2ccc(N)c(N)c2)cc1 | 87.6* | -9.5
COc1ccc(CNc2ccc(C)c(C)c2)cc1Br | 81.2* | -1.9
COc1ccccc1C1CC(c2ccc(Br)cc2)=NN1C(=O)CCC(=O)O (stereo not given) | 10.0 | -0.9
